High-throughput results (PubChem)
SW480 rerep – A quantitative high throughput screen for small molecules that induce DNA re-replication in SW480 colon adenocarcinoma cells; SW480 DNA re-replication, Hoechst DNA content imaging, 48 h; Potency, µM (series often up to 46.1 µM), usual class: activators; 1.8% of 340,000 active; further: nearly all actives have a fitted effect of over 55% in size
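SW480 cells exposed to compounds for 48 hr at 37 C, 5% CO2, then Hoechst-stained 40 min. Nuclear DNA content imaged by fluorescence scanning (405 nm excitation, 500-530 nm emission); re-replication scored as increased high-intensity nuclei.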
HT1080 IDH1KD tx – qHTS for induction of synthetic lethality in tumor cells producing 2HG: qHTS for the HT-1080-IDH1KD cell line. HT-1080 IDH1 knockdown viability, ATP luminescence, 48 h. Potency, µM (series often up to 46.1 µM), actives largely listed as cytotoxic. 2% of 360,000 active. AID 686971, 2013
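CellTiter-Glo luminescence after 48 h compound exposure at 37 degrees C of IDH1-knockdown HT-1080 cells in 5% FBS RPMI. %Activity scaled between DMSO wells and cell-free media wells, with curves fitted and assigned curve classes.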
HT1080NT lethal – qHTS for induction of synthetic lethality in tumor cells producing 2HG: qHTS for the HT-1080-NT fibrosarcoma cell line. HT-1080-NT fibrosarcoma viability, CellTiter-Glo ATP luminescence, 48 h. Potency, µM (titrated, usually from 46.1 µM), actives largely listed as cytotoxic. 1.6% of 360,000 active. AID 686970, 2013;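 further: NT is the 2HG producing partner of a matched IDH1 knockdown line; nearly all actives have a fitted effect of over 55% in size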
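Luminescent CellTiter-Glo readout after 48 hours of compound exposure at 37 degrees C defined viability of HT-1080-NT cells. Activity was normalized to DMSO wells and cell-free media wells; concentration-response curves were fitted and assigned curve classes.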
KB-3-1 cytotox – qHTS assay for MDR1-selective chemotherapeutics: Primary screen using the parental adenocarcinoma cell KB-3-1 | KB-3-1 viability, CellTiter-Glo ATP luminescence, 72 h | Potency, µM (top dose mostly 46.1 µM), actives largely listed as cytotoxic | 1.4% of 400,000 active | AID 1347075, 2019; further: nearly all actives have a fitted effect of over 60% in size
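Parental KB-3-1 adenocarcinoma cells in phenol-red-free DMEM with 10% FBS were pin-treated with compounds at several concentrations, incubated 72 h at 37 °C, and viability read by CellTiter-Glo luminescence; concentration-effect curves were fitted after normalization.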
KB-V1 cytotox – qHTS assay for MDR1-selective chemotherapeutics: Primary screen using the drug-selected MDR subline cells KB-V1. KB-V1 MDR cells viability, CellTiter-Glo, 72 h. 3.4% of 400,000 active. Potency, µM (series often up to 46.1 µM), hits mostly cytotoxic; further: nearly all actives have a fitted effect of over 60% in size
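Potencies derive from concentration-effect curves fitted to normalized luminescence (CellTiter-Glo) of KB-V1 cells treated for 72 h at 37 degrees C in phenol-red-free DMEM containing 10% FBS.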
MCF10A rerep – A quantitative high throughput screen for small molecules that induce DNA re-replication in MCF 10a normal breast cells; Potency, µM (titrated, usually from 46.1 µM), actives largely listed as activators; MCF 10A DNA re-replication, Hoechst nuclear intensity, 48 h; AID 624296, 2012; 2.9% of 350,000 active; further: nearly all actives have a fitted effect of over 50% in size
Of the large screens only hits and unclear results are named; the others gave an inactive call. Sampled rows, rich in hits. Any-hit rate of the full collection: about 8%. The call rests on the fitted dose curve; in most records, active means well fitted curve in the direction sought with a large enough effect; inconclusive means small, poorly fitted or top-dose-only effect, or another doubt; inactive means no such curve, though single readings can be large; an effect the other way counts as inactive or inconclusive.

CCc1ccccc1Nc1nn2c(=O)c3ccc(C(=O)NCc4ccccc4Cl)cc3nc2s1	KB-3-1 cytotox inconclusive (no result: SW480 rerep, HT1080 IDH1KD tx, HT1080NT lethal, MCF10A rerep)
CC(=O)n1cc(N(C(=O)CCl)c2ccc(Cl)cc2)c2ccccc21	SW480 rerep 2.6µM, HT1080 IDH1KD tx 6.5µM, HT1080NT lethal 2.3µM, KB-3-1 cytotox inconclusive, KB-V1 cytotox inconclusive, MCF10A rerep inconclusive
COc1ccc(-c2sc3ccccc3c2C#CCCO)cc1	MCF10A rerep inconclusive
COc1cc(C#Cc2c(C=O)n(C)c3ccccc23)cc(OC)c1	SW480 rerep 8.2µM, KB-3-1 cytotox inconclusive, MCF10A rerep 5.8µM
O=C(Cc1cccc2ccccc12)N/N=C/c1ccc(OC(=O)/C=C/c2ccco2)cc1	none
Cc1ccc(-c2nnc(SCC(=O)Nc3ccc4c(c3)oc3ccccc34)n2C)c(Cl)c1	HT1080NT lethal inconclusive, KB-V1 cytotox 2.6µM
CCN(CC)S(=O)(=O)c1cccc(NC(=O)COC(=O)c2cncc(Br)c2)c1	KB-V1 cytotox inconclusive
Cc1nn2c(COc3ccc(NC(=O)c4ccccc4Cl)cc3)nnc2c2ccccc12	SW480 rerep 8.2µM, HT1080 IDH1KD tx 14.6µM, HT1080NT lethal inconclusive, KB-3-1 cytotox inconclusive, KB-V1 cytotox inconclusive, MCF10A rerep 2.91µM
CCOc1ccc(-c2nn(-c3ccccc3)cc2/C=C2\SC(N)=NC2=O)cc1C	KB-3-1 cytotox inconclusive, MCF10A rerep 10µM
Cc1ccc(-c2ncccc2OC(=O)C23CC4CC(CC(C4)C2)C3)cc1	HT1080 IDH1KD tx inconclusive
COc1ccc(/C=N/Nc2nncn2N)cc1Br	HT1080 IDH1KD tx inconclusive, HT1080NT lethal 16.4µM
CN(Cc1ccccc1)C(=O)c1ccc(Nc2nc(C(N)COCc3ccccc3)cs2)nc1 (stereo not drawn)	HT1080 IDH1KD tx inconclusive, HT1080NT lethal 23µM (no result: SW480 rerep, MCF10A rerep)
COc1cc2c(cc1NC(=O)c1ccc(C(C)(C)C)cc1)CCCC2	HT1080 IDH1KD tx inconclusive, KB-3-1 cytotox inconclusive, KB-V1 cytotox inconclusive, MCF10A rerep inconclusive
CC(=O)n1cc(/C=N/NC(=O)c2ccccc2O)c2ccccc21	none
Cc1cc(OCC(=O)NCc2ccccn2)c2c(C)c(Cc3ccccc3)c(=O)oc2c1	KB-V1 cytotox inconclusive
Nc1[nH]nc2nc3ccccc3cc12	KB-3-1 cytotox inconclusive, KB-V1 cytotox inconclusive
O=C(Nc1cnn(Cc2ccc(F)cc2)c1)c1noc2c1CCCC2	HT1080 IDH1KD tx inconclusive, HT1080NT lethal inconclusive, KB-3-1 cytotox inconclusive, MCF10A rerep 4.61µM
CC(C)N1CCN(Cc2ccc(OC3CCCC3)cc2)CC1CCO (stereo not drawn)	MCF10A rerep 4.6µM
N#CC1=C(N)C2=CCCC[C@H]2[C@H](c2ccc(Br)cc2)C1(C#N)C#N	SW480 rerep inconclusive, MCF10A rerep 16.4µM
Cc1ccc(C)c(N2CCN(C(=O)c3ccc(CS(=O)(=O)c4ccc(Br)cc4)o3)CC2)c1	KB-3-1 cytotox inconclusive (no result: SW480 rerep, HT1080 IDH1KD tx, HT1080NT lethal, MCF10A rerep)
Cc1ccc(C(=O)CCS(=O)(=O)c2ccc(Cl)cc2)cc1	SW480 rerep 9.2µM, MCF10A rerep 3.26µM
Cn1c2ccccc2c(=O)c2c(=O)n(C3CCCCCC3)c(C3CCCCC3)nc21	KB-3-1 cytotox inconclusive, KB-V1 cytotox inconclusive, MCF10A rerep inconclusive
COc1ccccc1NC(=S)N(CCCN1CCOCC1)Cc1cn(C)c2ccccc12	none
CN(c1ccc(C(=O)Nc2cccc(O)c2)cc1)S(=O)(=O)c1ccccc1	none (no result: KB-3-1 cytotox, KB-V1 cytotox)
S=C(NNc1ccnc2cc(Cl)ccc12)Nc1ccccc1Cl	SW480 rerep inconclusive, HT1080 IDH1KD tx inconclusive, HT1080NT lethal inconclusive, KB-3-1 cytotox 23µM, KB-V1 cytotox inconclusive, MCF10A rerep inconclusive
Cc1ccc(-c2nn(CC(=O)NC(C)c3ccccc3)c(=O)c3ccccc23)cc1 (stereo not drawn)	none
O=C(NCc1ccco1)c1cccc(NC(=O)c2ccco2)c1	SW480 rerep inconclusive, HT1080NT lethal inconclusive, KB-3-1 cytotox 7.31µM, MCF10A rerep inconclusive
